# According to PubChem BioAssay (NCATS):
# Records with an inconclusive call do not appear. A number with no mark means an inactive call. Calls of active or inactive are those of the source. Calls come from the whole dose curve; as a rule, active = well fitted curve in the direction sought with a large enough effect; inconclusive = small, poorly fitted or top-dose-only effect, or another doubt; inactive = no such curve, though single readings can be large; an effect the other way counts as inactive or inconclusive.
# Columns and labels:
# [1] = qHTS of pediatric cancer cell lines to identify multiple opportunities for drug repurposing: Primary screen for SJ-GBM2 cells (AID 1347091); note: potency is the fitted concentration of half-maximal effect
# In short: (§1)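 Viability measured as metabolically active cells via CellTiter-Glo luminescence following 48 hours of compound exposure, 11-point dilutions in confirmatory testing. 500-1,000 cells/well plated 5 hours before dosing; controls were DMSO and 2.3 µM bortezomib.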
# [2] = qHTS of pediatric cancer cell lines to identify multiple opportunities for drug repurposing: Primary screen for A673 cells (AID 1347092); note: nearly all actives have a fitted effect of over 45% in size; note: potency is the fitted concentration of half-maximal effect
# In short: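 Luminescence from CellTiter-Glo, taken after 15 min at room temperature, served as the proxy for metabolically active cells following 48 h treatment. Both potency and efficacy were taken from curves fitted to the titration data.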
# [3] = qHTS of pediatric cancer cell lines to identify multiple opportunities for drug repurposing: Primary screen for SK-N-MC cells (AID 1347093); note: potency is the fitted concentration of half-maximal effect
# In short: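 Metabolically active cells were quantified by ATP-dependent luminescence (CellTiter-Glo, 15 min at room temperature) following 48 h treatment. Cells had been plated at 500-1,000 per well and settled for 5 h beforehand.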
# [4] = qHTS of pediatric cancer cell lines to identify multiple opportunities for drug repurposing: Primary screen for NB-EBc1 cells (AID 1347095); note: potency is the fitted concentration of half-maximal effect
# In short: (§2)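 Viability was measured as metabolically active cells after 48 hours of treatment, read by CellTiter-Glo luminescence. Compounds were tested at multiple final concentrations, giving concentration-response curves.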
# [5] = qHTS of pediatric cancer cell lines to identify multiple opportunities for drug repurposing: Primary screen for U-2 OS cells (AID 1347096); note: nearly all actives have a fitted effect of over 50% in size
# In short: (§3)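 Viability after 48 h compound treatment at 37C, 500-1,000 cells/well, read as ATP luminescence with CellTiter-Glo. Primary screens used 11-point (MIPE, 0.78 nM-46 µM) or 8-point (NPC, 0.59 nM-46 µM) final concentrations; follow-up screens used 11-point dilutions.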
# [6] = qHTS of pediatric cancer cell lines to identify multiple opportunities for drug repurposing: Primary screen for Saos-2 cells (AID 1347097); note: nearly all actives have a fitted effect of over 40% in size; note: potency is the fitted concentration of half-maximal effect
# In short: as §2
# [7] = qHTS of pediatric cancer cell lines to identify multiple opportunities for drug repurposing: Primary screen for LAN-5 cells (AID 1347100); note: potency is the fitted concentration of half-maximal effect
# In short: as §3
# [8] = qHTS of pediatric cancer cell lines to identify multiple opportunities for drug repurposing: Primary screen for BT-12 cells (AID 1347101); note: nearly all actives have a fitted effect of over 25% in size; note: potency is the fitted concentration of half-maximal effect
# In short: (§4)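 Cells (500-1,000/well) rested 5 h, then received compounds for 48 h; metabolically active cells were measured by CellTiter-Glo luminescence. Final concentrations spanned up to 46 µM (MIPE, 11-point) or 0.59 nM-46 µM (NPC, 8-point) in primary screens, 11-point in follow-ups.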
# [9] = qHTS of pediatric cancer cell lines to identify multiple opportunities for drug repurposing: Primary screen for OHS-50 cells (AID 1347103); note: nearly all actives have a fitted effect of over 40% in size; note: potency is the fitted concentration of half-maximal effect
# In short: as §4
# [10] = qHTS of pediatric cancer cell lines to identify multiple opportunities for drug repurposing: Primary screen for RD cells (AID 1347104); note: nearly all actives have a fitted effect of over 55% in size; note: potency is the fitted concentration of half-maximal effect
# In short: as §2
# [11] = qHTS of pediatric cancer cell lines to identify multiple opportunities for drug repurposing: Primary screen for DAOY cells (AID 1347090); note: nearly all actives have a fitted effect of over 55% in size; note: potency is the fitted concentration of half-maximal effect
# In short: as §1
# [12] = qHTS of pediatric cancer cell lines to identify multiple opportunities for drug repurposing: Primary screen for SK-N-SH cells (AID 1347098); note: potency is the fitted concentration of half-maximal effect; nearly all actives have a fitted effect of over 65% in size
# In short: as §4
# [13] = qHTS of pediatric cancer cell lines to identify multiple opportunities for drug repurposing: Primary screen for TC32 cells (AID 1347089); note: nearly all actives have a fitted effect of over 60% in size
# In short: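 qHTS, TC32, 48 h drug treatment, CellTiter-Glo luminescence as a proxy for metabolically active cells; primary top concentration 46 µM (MIPE 11-pt, NPC 8-pt); confirmatory 11-pt.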
# [14] = qHTS of pediatric cancer cell lines to identify multiple opportunities for drug repurposing: Primary screen for NB1643 cells (AID 1347099); note: nearly all actives have a fitted effect of over 50% in size; note: potency is the fitted concentration of half-maximal effect
# In short: as §2
# [15] = qHTS of pediatric cancer cell lines to identify multiple opportunities for drug repurposing: Primary screen for Rh18 cells (AID 1347102); note: nearly all actives have a fitted effect of over 65% in size; note: potency is the fitted concentration of half-maximal effect
# In short: as §3
# [16] = qHTS of pediatric cancer cell lines to identify multiple opportunities for drug repurposing: Primary screen for BT-37 cells (AID 1347094); note: potency is the fitted concentration of half-maximal effect
# In short: as §2
smiles,measurement,setting,value
CN(C)/N=N/c1nc[nH]c1C(N)=O,Potency,[1],inactive
same,Potency,[2],inactive
same,Potency,[3],2.66 µM (active)
same,Potency,[4],inactive
same,Potency,[5],inactive
same,Potency,[6],inactive
same,Potency,[7],inactive
same,Potency,[8],inactive
same,Potency,[9],1.74 µM (active)
same,Potency,[10],inactive
C[C@@H]1CN(CCCn2c3ccccc3c3ccccc32)C[C@H](C)N1,Potency,[11],inactive
same,Potency,[4],inactive
same,Potency,[5],inactive
same,Potency,[12],9.7 µM (active)
CN(C/C=C/c1ccccc1)Cc1cccc2ccccc12,Potency,[13],inactive
same,Potency,[5],inactive
same,Potency,[6],23.7 µM (active)
same,Potency,[14],inactive
same,Potency,[15],inactive
same,Potency,[9],27.6 µM (active)
same,Potency,[10],inactive
O=c1c(-c2ccccc2)c1-c1ccccc1,Potency,[11],21.1 µM (active)
same,Potency,[2],8.41 µM (active)
same,Potency,[3],6.68 µM (active)
same,Potency,[6],11.9 µM (active)
same,Potency,[7],18.8 µM (active)
same,Potency,[8],5.5 µM (active)
same,Potency,[9],13.8 µM (active)
CN(C)CC/C=C1\c2ccccc2Sc2ccc(Cl)cc21,Potency,[13],inactive
same,Potency,[5],inactive
same,Potency,[14],inactive
same,Potency,[9],30.9 µM (active)
COc1ccc(CCN2CCC(Nc3nc4ccccc4n3Cc3ccc(F)cc3)CC2)cc1,Potency,[16],30.9 µM (active)
same,Potency,[12],6.12 µM (active)
same,Potency,[7],23.7 µM (active)
same,Potency,[9],30.9 µM (active)
same,Potency,[10],26.6 µM (active)
CC1=C(C(=O)OC(C)C)C(c2cccc([N+](=O)[O-])c2)C(C(=O)OC2CN(C(c3ccccc3)c3ccccc3)C2)=C(N)N1 (stereo unspecified),Potency,[2],13.3 µM (active)
same,Potency,[3],6.68 µM (active)
same,Potency,[6],21.1 µM (active)
same,Potency,[10],23.7 µM (active)
O=C(OCCOCCO)c1ccccc1Nc1cccc(C(F)(F)F)c1,Potency,[13],inactive
same,Potency,[2],inactive
same,Potency,[3],inactive
same,Potency,[16],inactive
same,Potency,[5],inactive
same,Potency,[15],inactive
same,Potency,[9],24.6 µM (active)
same,Potency,[10],inactive
Clc1ccc2c(c1)CCc1cccnc1C2=C1CCNCC1,Potency,[13],inactive
same,Potency,[3],inactive
same,Potency,[16],inactive
same,Potency,[4],inactive
same,Potency,[5],inactive
same,Potency,[9],15.5 µM (active)
CCCSS/C(CCO)=C(\C)N(C=O)Cc1cnc(C)nc1N,Potency,[3],15 µM (active)
same,Potency,[16],inactive
same,Potency,[4],16.8 µM (active)
same,Potency,[5],inactive
same,Potency,[8],inactive
same,Potency,[9],21.9 µM (active)
CCOc1ccc2nc3cc(N)ccc3c(N)c2c1,Potency,[1],inactive
same,Potency,[16],15.5 µM (active)
same,Potency,[4],inactive
same,Potency,[12],15.4 µM (active)
same,Potency,[14],inactive
same,Potency,[8],11 µM (active)
same,Potency,[9],inactive
same,Potency,[10],23.7 µM (active)
CCCCCCCCCCOCC(O)CN (stereo unspecified),Potency,[11],inactive
same,Potency,[2],21.1 µM (active)
same,Potency,[5],inactive
same,Potency,[14],inactive
same,Potency,[15],23.7 µM (active)
same,Potency,[9],30.9 µM (active)
COC1=CC(=O)C[C@@H](C)[C@]12Oc1c(Cl)c(OC)cc(OC)c1C2=O,Potency,[1],21.1 µM (active)
same,Potency,[4],11.9 µM (active)
same,Potency,[5],inactive
same,Potency,[14],inactive
same,Potency,[10],inactive
CCCCCCCCCCCCCCCC[N+](C)(C)CCN(Cc1ccc(OC)cc1)c1ncccn1,Potency,[2],16.8 µM (active)
same,Potency,[3],13.3 µM (active)
same,Potency,[16],24.6 µM (active)
same,Potency,[6],15 µM (active)
same,Potency,[12],27.3 µM (active)
same,Potency,[7],23.7 µM (active)
same,Potency,[8],7.77 µM (active)
same,Potency,[9],6.92 µM (active)
CCCCCCC[N+](CC)(CC)CCCCc1ccc(Cl)cc1,Potency,[1],10.6 µM (active)
same,Potency,[3],3.35 µM (active)
same,Potency,[16],8.71 µM (active)
same,Potency,[4],10.6 µM (active)
same,Potency,[6],6.68 µM (active)
same,Potency,[12],19.4 µM (active)
same,Potency,[14],13.3 µM (active)
same,Potency,[7],2.99 µM (active)
same,Potency,[8],7.77 µM (active)
same,Potency,[15],11.9 µM (active)
same,Potency,[9],3.89 µM (active)
same,Potency,[10],13.3 µM (active)
CN(C(=O)CN(CCO)CC(=O)N(C)C(C)(C)Cc1ccccc1)C(C)(C)Cc1ccccc1,Potency,[11],inactive
same,Potency,[2],inactive
same,Potency,[5],inactive
same,Potency,[8],12.3 µM (active)
same,Potency,[9],17.4 µM (active)
same,Potency,[10],inactive
